Reference: the supplement of paper PMC8728848
Shown is part of a subset that was picked to be rich in the strongest signals.

Assays:
Assay in all cases: glycan array binding signal (z-score within array); higher = stronger binding
Details in all cases: glycan notation: IUPAC condensed, linker removed
[1] = target: Fuc(a1-2)Gal(b1-3)GlcNAc(b1-3)[Gal(b1-4)GlcNAc(b1-6)]Gal(b1-4)Glc
Procedure, shortened: (§1)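 The binding signal is a Z-score computed within each array. Data were drawn from 3228 arrays in the Consortium for Functional Glycomics database, restricted to those with a known protein sequence. Scores were averaged over arrays of the same protein sequence at different concentrations or buffers, and over linkers, and negative values can be taken as non-binding.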

Fuc(a1-2)Gal(b1-4)GlcNAc = target: Fuc(a1-2)Gal(b1-4)GlcNAc
Procedure, shortened: as §1

[2] = target: Fuc(a1-2)Gal(b1-4)GlcNAc(b1-3)[Fuc(a1-3)[Gal(b1-4)]GlcNAc(b1-6)]Gal(b1-4)Glc
Procedure, shortened: as §1

[3] = target: Fuc(a1-2)Gal(b1-4)GlcNAc(b1-6)GalNAc
Procedure, shortened: as §1

[4] = target: Fuc(a1-2)Gal6S(b1-3)GlcNAc
Procedure, shortened: as §1

[5] = target: Fuc(a1-2)[Gal(a1-3)]Gal(b1-3)GlcNAc(b1-2)Man(a1-3)[Fuc(a1-2)[Gal(a1-3)]Gal(b1-3)GlcNAc(b1-2)Man(a1-6)]Man(b1-4)GlcNAc(b1-4)GlcNAc
Procedure, shortened: as §1

[6] = target: Fuc(a1-2)[Gal(a1-3)]Gal(b1-3)GlcNAc(b1-6)GalNAc
Procedure, shortened: as §1

[7] = target: Fuc(a1-2)[Gal(a1-4)]Gal(b1-4)GlcNAc
Procedure, shortened: as §1

[8] = target: Fuc(a1-2)[GalNAc(a1-3)]Gal(b1-3)GlcNAc(b1-6)GalNAc
Procedure, shortened: as §1

[9] = target: Fuc(a1-2)[GalNAc(a1-3)]Gal(b1-4)GlcNAc(b1-2)Man(a1-3)[Fuc(a1-2)[GalNAc(a1-3)]Gal(b1-4)GlcNAc(b1-2)Man(a1-6)]Man(b1-4)GlcNAc(b1-4)[Fuc(a1-6)]GlcNAc
Procedure, shortened: as §1

[10] = target: Fuc(a1-2)[GalNAc(a1-3)]Gal(b1-4)GlcNAc(b1-6)GalNAc
Procedure, shortened: as §1

[11] = target: Fuc(a1-2)[GalNAc(a1-4)]Gal(b1-4)GlcNAc
Procedure, shortened: as §1

[12] = target: Fuc(a1-3)[Gal(b1-4)]GlcNAc(b1-2)Man(a1-3)[Fuc(a1-3)[Gal(b1-4)]GlcNAc(b1-2)Man(a1-6)]Man(b1-4)GlcNAc(b1-4)[Fuc(a1-6)]GlcNAc
Procedure, shortened: as §1

[13] = target: Fuc(a1-3)[Gal(b1-4)]GlcNAc(b1-3)Gal(b1-4)[Fuc(a1-3)]GlcNAc(b1-3)Gal(b1-4)[Fuc(a1-3)]GlcNAc
Procedure, shortened: as §1

[14] = target: Fuc(a1-3)[Gal3S(b1-4)]GlcNAc6S
Procedure, shortened: as §1

[15] = target: Gal(b1-3)[Fuc(a1-4)]GlcNAc(b1-3)Gal(b1-3)[Fuc(a1-4)]GlcNAc
Procedure, shortened: as §1

[16] = target: Gal(b1-3)[Fuc(a1-4)]GlcNAc(b1-6)GalNAc
Procedure, shortened: as §1

Gal(b1-4)Glc = target: Gal(b1-4)Glc
Procedure, shortened: as §1

[17] = target: Gal(b1-4)GlcNAc(b1-2)Man(a1-3)[Man(a1-6)]Man(b1-4)GlcNAc(b1-4)GlcNAc
Procedure, shortened: as §1

[18] = target: GalNAc(b1-3)Gal(a1-4)Gal(b1-4)GlcNAc(b1-3)Gal(b1-4)Glc
Procedure, shortened: as §1

GalNAc(b1-3)GalNAc = target: GalNAc(b1-3)GalNAc
Procedure, shortened: as §1

[19] = target: GlcA3S(b1-3)Gal(b1-4)GlcNAc(b1-2)Man
Procedure, shortened: as §1

[20] = target: GlcNAc(b1-3)Gal(b1-4)GlcNAc(b1-3)Gal(b1-4)GlcNAc(b1-3)Gal(b1-4)GlcNAc(b1-2)Man(a1-3)[GlcNAc(b1-3)Gal(b1-4)GlcNAc(b1-3)Gal(b1-4)GlcNAc(b1-3)Gal(b1-4)GlcNAc(b1-2)Man(a1-6)]Man(b1-4)GlcNAc(b1-4)GlcNAc
Procedure, shortened: as §1

[21] = target: GlcNAc(b1-3)Gal(b1-4)GlcNAc(b1-3)Gal(b1-4)GlcNAc(b1-3)Gal(b1-4)GlcNAc(b1-3)Gal(b1-4)GlcNAc(b1-2)[GlcNAc(b1-3)Gal(b1-4)GlcNAc(b1-3)Gal(b1-4)GlcNAc(b1-3)Gal(b1-4)GlcNAc(b1-3)Gal(b1-4)GlcNAc(b1-6)]Man(a1-6)[GlcNAc(b1-3)Gal(b1-4)GlcNAc(b1-3)Gal(b1-4)GlcNAc(b1-3)Gal(b1-4)GlcNAc(b1-3)Gal(b1-4)GlcNAc(b1-2)Man(a1-3)]Man(b1-4)GlcNAc(b1-4)[Fuc(a1-6)]GlcNAc
Procedure, shortened: as §1

[22] = target: Neu5Ac(a2-3)Gal(b1-3)GlcNAc(b1-2)Man(a1-3)[GlcNAc(b1-4)][Neu5Ac(a2-3)Gal(b1-3)GlcNAc(b1-2)Man(a1-6)]Man(b1-4)GlcNAc(b1-4)GlcNAc
Procedure, shortened: as §1

[23] = target: Neu5Ac(a2-3)Gal(b1-3)GlcNAc(b1-2)[Neu5Ac(a2-3)Gal(b1-3)GlcNAc(b1-4)]Man(a1-6)[Neu5Ac(a2-3)Gal(b1-3)GlcNAc(b1-2)Man(a1-3)]Man(b1-4)GlcNAc(b1-4)GlcNAc
Procedure, shortened: as §1

[24] = target: Neu5Ac(a2-3)Gal(b1-3)[Fuc(a1-4)]GlcNAc
Procedure, shortened: as §1

[25] = target: Neu5Ac(a2-3)Gal(b1-3)]Neu5Ac(a2-3)Gal(b1-4)]GlcNAc
Procedure, shortened: as §1

[26] = target: Neu5Ac(a2-3)Gal(b1-4)GlcNAc
Procedure, shortened: as §1

[27] = target: Neu5Ac(a2-3)Gal(b1-4)GlcNAc(b1-2)Man(a1-3)[Neu5Ac(a2-3)Gal(b1-4)GlcNAc(b1-2)Man(a1-6)]Man(b1-4)GlcNAc(b1-4)[Fuc(a1-6)]GlcNAc
Procedure, shortened: as §1

[28] = target: Neu5Ac(a2-3)Gal(b1-4)GlcNAc(b1-3)Gal(b1-4)GlcNAc(b1-3)Gal(b1-4)GlcNAc
Procedure, shortened: as §1

[29] = target: Neu5Ac(a2-3)Gal(b1-4)GlcNAc(b1-3)Gal(b1-4)GlcNAc(b1-3)GalNAc
Procedure, shortened: as §1

[30] = target: Neu5Ac(a2-3)Gal(b1-4)GlcNAc6S
Procedure, shortened: as §1

[31] = target: Neu5Ac(a2-3)Gal(b1-4)[Fuc(a1-3)]GlcNAc6S
Procedure, shortened: as §1

[32] = target: Neu5Ac(a2-3)Gal6S(b1-4)GlcNAc
Procedure, shortened: as §1

[33] = target: Neu5Ac(a2-3)Gal6S(b1-4)[Fuc(a1-3)]GlcNAc
Procedure, shortened: as §1

Neu5Ac(a2-6)Gal(b1-4)Glc = target: Neu5Ac(a2-6)Gal(b1-4)Glc
Procedure, shortened: as §1

[34] = target: Neu5Ac(a2-6)Gal(b1-4)GlcNAc(b1-3)[Neu5Ac(a2-6)Gal(b1-4)GlcNAc(b1-6)]GalNAc
Procedure, shortened: as §1

Neu5Ac(a2-8)Neu5Ac = target: Neu5Ac(a2-8)Neu5Ac
Procedure, shortened: as §1

[35] = target: Neu5Ac(a2-8)Neu5Ac(a2-3)Gal(b1-3)GalNAc(b1-4)[Neu5Ac(a2-3)]Gal(b1-4)Glc
Procedure, shortened: as §1

[36] = target: Neu5Gc(a2-3)Gal(b1-3)[Fuc(a1-4)]GlcNAc
Procedure, shortened: as §1

[37] = target: Neu5Gc(a2-3)Gal(b1-4)GlcNAc(b1-3)Gal(b1-4)GlcNAc(b1-2)Man(a1-3)[Neu5Gc(a2-3)Gal(b1-4)GlcNAc(b1-3)Gal(b1-4)GlcNAc(b1-2)Man(a1-6)]Man(b1-4)GlcNAc(b1-4)GlcNAc
Procedure, shortened: as §1

Neu5Gc(a2-6)GalNAc = target: Neu5Gc(a2-6)GalNAc
Procedure, shortened: as §1

[38] = target: Neu5Gc(a2-8)Neu5Ac(a2-3)Gal(b1-4)GlcNAc
Procedure, shortened: as §1

B1: diCBM40 CPF071 (Clostridium perfringens) (protein)
chain: MAHHHHHHVGTGSNDDDDKSPDPMLSSLGEYKDINLESSNASNITYDLEKYKNLDEGTIVVRFNSKDSKIQSLLGISNSKTKNGYFNFYVTNSRVGFELRNQKNEGNTQNGTENLVHMYKDVALNDGDNTVALKIEKNKGYKLFLNGKMIKEVKDTNTKFLNNIENLDSAFIGKTNRYGQSNEYNFKGNIGFMNIYNEPLGDDYLLSKTGETKALNGSELGSGSGLSSLGEYKDINLESSNASNITYDLEKYKNLDEGTIVVRFNSKDSKIQSLLGISNSKTKNGYFNFYVTNSRVGFELRNQKNEGNTQNGTENLVHMYKDVALNDGDNTVALKIEKNKGYKLFLNGKMIKEVKDTNTKFLNNIENLDSAFIGKTNRYGQSNEYNFKGNIGFMNIYNEPLGDDYLLSKTGETK
glycan array binding signal (z-score) [1]: -0.277 | glycan array binding signal (z-score) (Fuc(a1-2)Gal(b1-4)GlcNAc): -0.304 | glycan array binding signal (z-score) [2]: -0.238 | glycan array binding signal (z-score) [3]: -0.304 | glycan array binding signal (z-score) [4]: -0.33 | glycan array binding signal (z-score) [5]: -0.342 | glycan array binding signal (z-score) [6]: -0.307 | glycan array binding signal (z-score) [7]: -0.342 | glycan array binding signal (z-score) [8]: -0.287 | glycan array binding signal (z-score) [9]: -0.324 | glycan array binding signal (z-score) [10]: -0.321 | glycan array binding signal (z-score) [11]: -0.255 | glycan array binding signal (z-score) [12]: -0.084 | glycan array binding signal (z-score) [13]: -0.183 | glycan array binding signal (z-score) [14]: -0.332 | glycan array binding signal (z-score) [15]: -0.31 | glycan array binding signal (z-score) [16]: -0.151 | glycan array binding signal (z-score) (Gal(b1-4)Glc): -0.329 | glycan array binding signal (z-score) [17]: -0.257 | glycan array binding signal (z-score) [18]: -0.306 | glycan array binding signal (z-score) (GalNAc(b1-3)GalNAc): -0.314 | glycan array binding signal (z-score) [19]: -0.33 | glycan array binding signal (z-score) [20]: 0.045 | glycan array binding signal (z-score) [21]: -0.23 | glycan array binding signal (z-score) [22]: -0.21 | glycan array binding signal (z-score) [23]: 5.89 | glycan array binding signal (z-score) [24]: 4.37 | glycan array binding signal (z-score) [25]: 8.45 | glycan array binding signal (z-score) [26]: 4.46 | glycan array binding signal (z-score) [27]: 5.75 | glycan array binding signal (z-score) [28]: 5.87 | glycan array binding signal (z-score) [29]: -0.157 | glycan array binding signal (z-score) [30]: 7.8 | glycan array binding signal (z-score) [31]: 5.95 | glycan array binding signal (z-score) [32]: 7.24 | glycan array binding signal (z-score) [33]: 4.71 | glycan array binding signal (z-score) (Neu5Ac(a2-6)Gal(b1-4)Glc): 0.183 | glycan array binding signal (z-score) [34]: -0.197 | glycan array binding signal (z-score) (Neu5Ac(a2-8)Neu5Ac): -0.046 | glycan array binding signal (z-score) [35]: -0.2 | glycan array binding signal (z-score) [36]: 0.647 | glycan array binding signal (z-score) [37]: 6.28 | glycan array binding signal (z-score) (Neu5Gc(a2-6)GalNAc): -0.044 | glycan array binding signal (z-score) [38]: -0.252
